Experimental findings from PubChem BioAssay (NCI) are described below.

About 83,000 compounds went through this panel and 20% of them were active in at least one assay; those are over-represented in the sample as a whole.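 Testing used 96-well plates and a 48-hour single-concentration exposure. Example: -40 means 40% of the starting cells died.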 Values without a mark were called inactive. Calls of active or inactive are those of the source. The calls were made as follows: active = growth percent below 10; inactive = the rest.

Some test systems named below: NCI-H23 lung; NCI-H226 lung; NCI-H322M lung; HOP-62 NSCLC; NCI-H460 lung; NCI-H522 lung; A549/ATCC NSCLC; 786-0 renal; COLO 205 colon; DU-145 prostate; K-562 leukemia; MALME-3M melanoma; MDA-MB-231 breast; RXF 393 renal; SF-268 CNS; SF-295 CNS; SF-539 CNS; UACC-257 melanoma; M14 melanoma; HCT-15 colon.
What all share (assay): NCI-60 one-dose screen, 48 h (100 = growth as untreated, 0 = no growth, -100 = all killed)
Details in all cases: 10 µM

Turning to `Cn1c([N+](=O)[O-])cnc1/C=C1\Oc2ccc(Cl)cc2C1=O`, the growth is -12.7% (active) in the experiment with NCI-H23 lung; -27.2% (active) in the experiment on NCI-H226 lung; 11.4% with NCI-H322M lung; -17.2% (active) with HOP-62 NSCLC; -44.3% (active) in the experiment on NCI-H460 lung; -50.3% (active) with NCI-H522 lung. Besides, the growth was -40.9% (active) with A549/ATCC NSCLC; -23.2% (active) in the experiment on 786-0 renal; -41.6% (active) in the experiment on COLO 205 colon; -17.1% (active) with DU-145 prostate; 1.86% (active) in the experiment with K-562 leukemia; -55% (active) with MALME-3M melanoma. Further, the growth with MDA-MB-231 breast was -22.5% (active); in the experiment on RXF 393 renal, -70.5% (active); in the experiment on SF-268 CNS, -32.1% (active); in the experiment with SF-295 CNS, -17.3% (active); with SF-539 CNS it was -50.3% (active); with UACC-257 melanoma, -41.7% (active). The results for the growth in the experiment with M14 melanoma and in the experiment on HCT-15 colon were -33% (active) and -8.74% (active), respectively.

Consider `COc1ccc(/C=C2/CN(C(=O)c3ccccc3F)C/C(=C\c3ccc(OC)cc3)C2=O)cc1`, for which the growth with NCI-H23 lung was 73.6%; with NCI-H226 lung, 57.8%; with NCI-H322M lung, 82.9%; with HOP-62 NSCLC, 75.8%; with NCI-H460 lung, 94%; in the experiment on NCI-H522 lung it was 38.3%. The growth in the experiment on A549/ATCC NSCLC was 63.2%; with 786-0 renal, 56.9%; in the experiment on COLO 205 colon it was 59.1%; with DU-145 prostate, 42.1%; in the experiment with K-562 leukemia, 2.77% (active); with MALME-3M melanoma it was 62.1%. Also, the growth in the experiment on MDA-MB-231 breast was 70.5%; with RXF 393 renal, 12.5%; in the experiment on SF-268 CNS it was 51.5%; in the experiment on SF-295 CNS it was 50.1%; in the experiment with SF-539 CNS it was 93.1%; in the experiment on UACC-257 melanoma it was 71.2%. For the same molecule, the growth in the experiment on M14 melanoma is 1.05% (active); in the experiment on HCT-15 colon, 18.2%.

Consider `O=C1/C(=C\c2ccc(Cl)cc2)CN(C(=O)c2ccccc2)C/C1=C\c1ccc(Cl)cc1`, for which the growth is 58.2% in the experiment on NCI-H23 lung; 10% in the experiment on NCI-H226 lung; 74.5% in the experiment with NCI-H322M lung; 23.2% in the experiment with HOP-62 NSCLC; 68.3% in the experiment with NCI-H460 lung; 40.6% in the experiment with NCI-H522 lung. For the same molecule, the growth in the experiment with A549/ATCC NSCLC was 22.2%; in the experiment on 786-0 renal, 7.43% (active); in the experiment with COLO 205 colon, 32.9%; with DU-145 prostate it was 24.9%; in the experiment on K-562 leukemia, 4.94% (active); in the experiment on MALME-3M melanoma it was 64.8%. Further, the growth in the experiment with MDA-MB-231 breast was 25%; with RXF 393 renal, -22.5% (active); with SF-268 CNS, 26.9%; in the experiment on SF-295 CNS, 1.64% (active); with SF-539 CNS, 61.4%; with UACC-257 melanoma, 67.5%. The results for the growth in the experiment with M14 melanoma and in the experiment on HCT-15 colon were 2.03% (active) and 10.4%, respectively.

In the case of `Cc1cccc(NC2=C(C#N)C(=O)NC3(CCCC3)S2)c1`, the growth is 100% with NCI-H23 lung; 96.5% with NCI-H226 lung; 112% in the experiment with NCI-H322M lung; 98.7% in the experiment with HOP-62 NSCLC; 107% in the experiment on NCI-H460 lung; 15.8% in the experiment on NCI-H522 lung. Moreover, the growth in the experiment with A549/ATCC NSCLC is 30.2%; in the experiment on 786-0 renal it was 103%; in the experiment on COLO 205 colon, 127%; with DU-145 prostate, 117%; with K-562 leukemia, 95.3%; in the experiment on MALME-3M melanoma it was 104%. Besides, the growth is 110% in the experiment with MDA-MB-231 breast; 102% in the experiment on RXF 393 renal; 103% in the experiment on SF-268 CNS; 108% in the experiment with SF-295 CNS; 91.5% in the experiment on SF-539 CNS; -4.62% (active) in the experiment on UACC-257 melanoma. Also, the growth was 105% with M14 melanoma and 95.8% in the experiment on HCT-15 colon.

For `Cc1nc2ccc(CN(C)c3ccc(C(=O)N[C@@H](CCC(=O)O)C(=O)O)s3)cc2c(=O)[nH]1`, the growth in the experiment on NCI-H23 lung was 54.9%; in the experiment on NCI-H226 lung, 56.1%; in the experiment with NCI-H322M lung, 85.9%; with HOP-62 NSCLC, 28.6%; in the experiment on NCI-H460 lung it was 29.1%; with NCI-H522 lung, 71.9%. In addition, the growth is 60% in the experiment on A549/ATCC NSCLC; 18.3% in the experiment on 786-0 renal; 58.5% with COLO 205 colon; 52.6% in the experiment on DU-145 prostate; 30.6% in the experiment on K-562 leukemia; 60.7% in the experiment with MALME-3M melanoma. The growth is 89.4% in the experiment with MDA-MB-231 breast; 31.8% with RXF 393 renal; 26.4% in the experiment on SF-268 CNS; 22.9% in the experiment on SF-295 CNS; 6.05% (active) in the experiment on SF-539 CNS; 46.7% with UACC-257 melanoma. Further, the values for the growth in the experiment with M14 melanoma and in the experiment with HCT-15 colon were 21.8% and 74.5%, respectively.

Turning to `COc1ccc2c(c1OC)O/C(=C\c1ncc([N+](=O)[O-])n1C)C2=O`, the growth in the experiment with NCI-H23 lung is -17.1% (active); in the experiment with NCI-H226 lung it was 66.6%; with NCI-H322M lung, 84.1%; in the experiment with HOP-62 NSCLC, 56%; in the experiment on NCI-H460 lung, -20.8% (active); in the experiment with NCI-H522 lung, -54.5% (active). Besides, the growth with A549/ATCC NSCLC is 19.3%; with 786-0 renal it was 17.9%; in the experiment with COLO 205 colon, -55.6% (active); in the experiment on DU-145 prostate, -24.7% (active); in the experiment on K-562 leukemia, 28.8%; in the experiment with MALME-3M melanoma, -68.9% (active). Also, the growth with MDA-MB-231 breast is -20.7% (active); in the experiment with RXF 393 renal, -65.7% (active); in the experiment on SF-268 CNS it was -5.54% (active); with SF-295 CNS, 55.3%; with SF-539 CNS, 63.5%; in the experiment with UACC-257 melanoma, -55.8% (active). Also, the growth was -59.1% (active) with M14 melanoma and 1.65% (active) in the experiment with HCT-15 colon.

In the case of `Nc1c(C(=O)Nc2ccccc2Cl)sc2nc3c(cc12)C(=O)CCC3`, the growth in the experiment with NCI-H23 lung is 42.3%; with NCI-H226 lung, 75.9%; in the experiment with NCI-H322M lung it was 37.9%; in the experiment with HOP-62 NSCLC it was 83.3%; in the experiment on NCI-H460 lung, 12.4%; with NCI-H522 lung it was 32.8%. Moreover, the growth with A549/ATCC NSCLC was 24.9%; in the experiment with 786-0 renal, 91.1%; in the experiment on COLO 205 colon, 3.38% (active); in the experiment on DU-145 prostate it was 48.5%; in the experiment on K-562 leukemia, 24.9%; in the experiment with MALME-3M melanoma, 38.5%. Further, the growth in the experiment with MDA-MB-231 breast was 70.3%; in the experiment on RXF 393 renal it was 61.7%; with SF-268 CNS, 95.7%; in the experiment with SF-295 CNS it was 14.7%; in the experiment on SF-539 CNS it was 69.9%; in the experiment on UACC-257 melanoma it was 42.9%. The growth in the experiment with M14 melanoma was 50.2%; in the experiment on HCT-15 colon, 32.8%.

For `CCCCCCNC(=O)Oc1ccc(/C(=C(/CC)Cc2ccccc2)c2ccc(OCCN3CCCCC3)cc2)cc1`, the growth is 91% in the experiment with NCI-H23 lung; 88.6% with NCI-H226 lung; 91.4% in the experiment on NCI-H322M lung; 86.6% in the experiment on HOP-62 NSCLC; 73.4% with NCI-H460 lung; 77.9% in the experiment on NCI-H522 lung. The growth was 76.7% in the experiment on A549/ATCC NSCLC; 78.6% with 786-0 renal; 51.4% in the experiment with COLO 205 colon; 96.6% in the experiment with DU-145 prostate; 24% in the experiment with K-562 leukemia; 93.1% in the experiment on MALME-3M melanoma. Besides, the growth in the experiment with MDA-MB-231 breast was 83.6%; with RXF 393 renal, 73.8%; with SF-268 CNS, 80.9%; with SF-295 CNS it was 114%; with SF-539 CNS it was 91.9%; with UACC-257 melanoma, 86.1%. For the same molecule, the figures for the growth in the experiment with M14 melanoma and in the experiment with HCT-15 colon were 94.7% and 39%, respectively.
